# pCIP destab = compounds decreasing mouse p/CIP protein stability; Q05BA5; F442A p/CIP-EGFP cells, EGFP fluorescence, 16 h; decrease of EGFP signal, % at 10 µM; 290,000 compounds, 0.01% hits; AID 1984;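 active means EGFP signal decrease of at least 30% at 10 µM or well 3 SD below plate mean, unless failing retest; inactive means the rest, including hits failing retest or dose response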
# Target sequence (Q05BA5 1-1403): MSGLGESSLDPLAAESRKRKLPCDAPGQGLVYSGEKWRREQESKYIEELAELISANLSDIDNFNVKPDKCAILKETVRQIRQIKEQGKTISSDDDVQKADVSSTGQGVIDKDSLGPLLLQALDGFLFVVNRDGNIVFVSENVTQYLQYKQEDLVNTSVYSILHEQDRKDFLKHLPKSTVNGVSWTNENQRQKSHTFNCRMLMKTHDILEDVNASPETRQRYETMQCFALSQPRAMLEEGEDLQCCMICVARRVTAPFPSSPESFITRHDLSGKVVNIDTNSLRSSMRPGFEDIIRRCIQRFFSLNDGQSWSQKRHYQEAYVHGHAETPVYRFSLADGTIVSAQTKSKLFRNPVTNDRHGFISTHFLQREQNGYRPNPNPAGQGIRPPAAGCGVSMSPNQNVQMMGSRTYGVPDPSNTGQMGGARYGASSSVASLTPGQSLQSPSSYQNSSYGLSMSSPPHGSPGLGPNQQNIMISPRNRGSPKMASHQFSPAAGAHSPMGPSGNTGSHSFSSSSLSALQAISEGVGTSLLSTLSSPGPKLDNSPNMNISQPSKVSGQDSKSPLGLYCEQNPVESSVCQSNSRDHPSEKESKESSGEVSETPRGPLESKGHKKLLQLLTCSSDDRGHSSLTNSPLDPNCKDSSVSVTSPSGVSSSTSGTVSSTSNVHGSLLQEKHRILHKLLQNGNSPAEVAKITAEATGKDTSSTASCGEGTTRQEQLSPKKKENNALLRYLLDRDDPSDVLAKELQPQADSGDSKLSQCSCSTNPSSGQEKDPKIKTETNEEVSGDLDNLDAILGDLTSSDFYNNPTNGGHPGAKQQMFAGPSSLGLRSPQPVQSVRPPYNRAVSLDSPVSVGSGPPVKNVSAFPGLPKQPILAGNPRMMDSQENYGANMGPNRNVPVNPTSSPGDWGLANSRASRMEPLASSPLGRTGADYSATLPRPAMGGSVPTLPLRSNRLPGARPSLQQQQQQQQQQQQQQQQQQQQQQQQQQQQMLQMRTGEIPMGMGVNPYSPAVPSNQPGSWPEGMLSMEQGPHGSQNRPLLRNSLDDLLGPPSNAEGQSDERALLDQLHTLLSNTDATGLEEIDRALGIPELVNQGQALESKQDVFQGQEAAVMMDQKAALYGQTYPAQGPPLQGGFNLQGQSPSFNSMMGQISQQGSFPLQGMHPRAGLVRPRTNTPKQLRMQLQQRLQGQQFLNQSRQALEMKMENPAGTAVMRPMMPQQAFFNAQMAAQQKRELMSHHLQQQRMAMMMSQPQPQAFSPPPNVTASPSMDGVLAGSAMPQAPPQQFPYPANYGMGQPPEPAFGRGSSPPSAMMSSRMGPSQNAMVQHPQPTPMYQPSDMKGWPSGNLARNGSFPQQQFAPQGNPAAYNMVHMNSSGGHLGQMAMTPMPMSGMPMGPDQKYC
# VLA-4 inh = inhibition in a human VLA-4 binding assay; P13612; VLA-4 expressing cells, ligand binding flow cytometry; inhibition, % (about 7 µM as worked out from the volumes in the protocol); 330,000 compounds, 0.2% hits; AID 2557; in the data active means inhibition above about 50%
# JMJD2C inh = human JMJD2C demethylase inhibition; Q9H3R0; GST-JMJD2C(1-420) H3K9me3 demethylation, DELFIA europium; inhibition, % at 2.35 µM; 330,000 compounds, 0.069% hits; AID 2099;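 active means more than half of a compound's replicate wells show inhibition beyond 50%, single wells judged on their own value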;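 further: signal counts dimethyl H3K9 product captured on neutravidin plate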
# GPR7 antag = blocks human GPR7 receptor signaling; GPR7-expressing cells, fluorescence antagonist assay; inhibition, % at 4.4 µM; 290,000 compounds, 1.1% hits; in the data active means inhibition above about 16%, passing the limit was not always enough;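 further: cells stimulated with the agonist NPW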
# GPR7 antag cf = human GPR7 antagonism, confirmation assay. AID 1952. shares compounds with GPR7 antag. GPR7-expressing cells, calcium fluorescence antagonist mode. inhibition, % at 4.4 µM. 2,400 compounds, 52% hits; in the data active means inhibition above about 24%;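 further: stimulated with the GPR7 agonist NPW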
# MCHR1 antag = MCHR1 (human) antagonism in GPR7 counter-screen. 2,400 compounds, 62% hits. inhibition, % at 4.4 µM. shares compounds with GPR7 antag. MCHR1-expressing cells, fluorescence antagonist assay; in the data active means inhibition above about 22%
# A number is an active result; n = inactive; x = no result shown. Most compounds without a hit are left out; they make up all but 1.2% or so of the library.
SMILES,pCIP destab,VLA-4 inh,JMJD2C inh,GPR7 antag,GPR7 antag cf,MCHR1 antag
O=C(NCCO)c1ccc(-c2nnc(Nc3ccc(O)cc3)c3ccccc23)cc1,n,n,n,n,x,x
O=C(c1ccc([N+](=O)[O-])s1)N1CCN(c2ccc(C(F)(F)F)cn2)CC1,n,n,n,36.3,46.7,57.9
CCCCC(OC(=O)CN1C(=O)COc2ccccc21)C(=O)NC1CCCCC1 (stereo not drawn),n,n,n,31,38,24
CCC(CC)NC(=O)c1oc2ccccc2c1COc1ccccc1,n,n,n,22.4,48.7,45.8
COCc1nc2oc3ccccc3c(=O)c2cc1C(=O)OC,n,n,n,n,x,x
CC1CCN(CC(O)COC2CC(C)CCC2C(C)C)CC1 (stereo not drawn),n,n,n,23,n,n
O=C(Nc1ccccc1N1CCCC1)C1CCN(C(=O)c2ccc(F)cc2)CC1,x,n,n,x,x,x
CCc1ccc(OCC(=O)Nc2ccc3c(c2)COC3=O)cc1,n,n,n,36,n,37
CC(Nc1nc(N2CCN(S(C)(=O)=O)CC2)nc2ccccc12)c1ccccc1 (stereo not drawn),n,n,n,n,x,x
COc1ccc(OCC(=O)Nc2c(C(=O)N(CCN(C)C)Cc3ccco3)oc3ccccc23)cc1,n,n,n,28,n,35
Cc1ccc([N+](=O)[O-])cc1NC(=O)CN(C(=O)c1ccccc1Cl)C1CCCCC1,n,n,n,36,39,41
Cc1ccn(CCC(=O)NC2CC(C)(C)Cc3c2cnn3-c2ccccc2C)n1 (stereo not drawn),n,n,n,n,x,x
COc1ccc(C(=O)/C=C/c2ccc(N(C)C)cc2)c(OC)c1,n,n,n,31.6,58.0,81.0
CCOc1ccc(N2CC(C(=O)Nc3ccncc3)CC2=O)cc1 (stereo not drawn),n,n,n,25,n,n
CCc1ccc(CN(C)C(=O)c2cc(COc3cccc4cnccc34)on2)cc1,n,n,n,38,n,46
CC(Sc1nnc2ccccn12)C(N)=O (stereo not drawn),n,n,n,25,n,n
COc1ccc(N2CCN(S(=O)(=O)c3cc(-c4cc(C)no4)ccc3C(C)C)CC2)cc1,n,n,n,n,x,x
CCCCNC(=S)N(Cc1ccco1)Cc1cc2cc3c(cc2[nH]c1=O)OCCO3,n,n,n,n,x,x
Cc1cccc(C(=O)NNC2=C(C(=O)C(F)(F)F)CCC2)c1O,n,n,n,n,x,x
CC(C)Nc1nnc(SCc2cc(=O)n3ccsc3n2)s1,n,n,n,25,n,n
CCn1c(SCCOc2ccc(Cl)cc2)nnc1-c1cccs1,n,n,n,29,n,31
COCCCNC(=S)NNC(=O)c1cc(Cl)c(O)c(Cl)c1,n,n,n,n,x,x
CCN(CC(=O)Nc1ccc(S(=O)(=O)N2CCCCC2)cc1)Cc1ccccc1,x,n,n,x,x,x
CC(C)CNC(=O)c1oc2ccccc2c1COc1ccccc1,n,n,n,n,x,x
Cc1cc(Cl)cc(C)c1OCCOCCNCc1ccccc1,n,n,n,27,35,28
SMILES,pCIP destab,VLA-4 inh,JMJD2C inh,GPR7 antag,GPR7 antag cf,MCHR1 antag
COC(=O)c1sccc1NC(=O)Nc1cccc(F)c1,n,n,n,n,x,x
O=C(NCCCN1CCC(Cc2ccccc2)CC1)c1ccc2nc(N3CCOCC3)sc2c1,n,n,n,n,x,x
Cc1ccc(C)c(NC(=S)NCCN(C2CCCCC2)C2CCCC2)c1,n,n,n,46,44,36
CC1CCCC(NC(=O)CSc2ccc(F)cc2)C1C (stereo not drawn),n,n,n,n,x,x
CCOC(=O)C1(CC2CCCCO2)CCN(Cc2nccn2-c2ccc(OC)cc2)CC1 (stereo not drawn),n,n,n,n,x,x
CCOC(=O)CSc1nc2c(sc(=S)n2Cc2ccco2)c(=O)n1-c1ccccc1,n,n,n,22,n,45
COc1ccc(S(=O)(=O)N2CCOC2CNC(=O)C(=O)NCCN2CCOCC2)cc1C (stereo not drawn),n,n,n,n,x,x
O=S(=O)(Nc1cccc(-c2cn3c(n2)SCC3)c1)c1ccc(F)cc1F,n,n,n,24.9,n,n
Cc1cccc(N(C)C(=O)COc2cc(=O)n(C)c3ccccc23)c1,n,n,n,64,n,n
O=S(=O)(c1ccc(Br)s1)N1CCN(c2ccnc3cc(Cl)ccc23)CC1,n,n,n,28,37,29
O=C(c1cccc([N+](=O)[O-])c1)N1CCN(c2cccc(Cl)c2)CC1,n,n,n,23,31,24
Cc1cccc(N2C(=O)CC(Sc3nc(-c4ccccc4)c4cc(Cl)ccc4n3)C2=O)c1 (stereo not drawn),n,n,n,n,x,x
CCOCCCNC(=O)CN1C(=O)/C(=C/c2ccccc2C)Sc2ccccc21,n,n,n,n,x,x
COc1ccc(C(=O)C[n+]2cc(-c3ccc(OC)cc3)n3c2CCCC3)cc1,n,n,n,n,x,x
CCOC(=O)CSc1nc(N)c(C#N)c(-c2ccc(OCC)cc2)c1C#N,n,n,n,22,n,22
CCC(Oc1ccccc1)C(=O)NCCOC (stereo not drawn),n,n,n,n,x,x
Cc1c(C(=O)N2CCCCC2C)sc2ncnc(N3CCc4ccccc4C3)c12 (stereo not drawn),n,n,n,27,n,35
COC(=O)c1nc2n(n1)C(c1cc(OC)ccc1OC)C(C(=O)OC1CCCCC1)=C(C)N2 (stereo not drawn),n,n,n,n,x,x
CCc1ccc(C2CC(c3ccccc3C)n3nc(N)nc3N2)cc1 (stereo not drawn),n,n,n,25,n,n
COc1ccccc1C1CC(c2ccc(Cl)cc2)Nc2ncnn21 (stereo not drawn),n,n,n,x,x,n
CCN(Cc1nc2ccccc2c(=O)[nH]1)C(=O)c1cccc(S(=O)(=O)N2CCc3ccccc32)c1,x,n,n,x,x,x
CC1CCCC(C)N1S(=O)(=O)c1ccc(NC(=O)CNC2CCCC2)cc1 (stereo not drawn),n,n,n,54,n,n
CN(C)C(=O)CNC(=O)CN1C(=O)NC2(CCCc3sccc32)C1=O (stereo not drawn),n,n,n,n,x,x
CN(CCOc1ccc(Cl)cc1)CC(=O)Nc1ccc(OC(F)F)cc1,n,n,n,38.7,n,n
CC(C)Cc1ccc(C(C)C(N)=NCCc2ccccc2)cc1 (stereo not drawn),n,n,n,52,39,54
SMILES,pCIP destab,VLA-4 inh,JMJD2C inh,GPR7 antag,GPR7 antag cf,MCHR1 antag
CC[n+]1c(/C=C/N(C)c2ccccc2)n(-c2ccccc2)c2ccc(-c3nc4ccccc4s3)cc21,n,n,n,84,95,89
CN(CCOc1ccccc1)C(=S)Nc1ccc(OC(F)F)cc1,n,n,n,30.9,n,32.0
O=C(NC1CCCCCCC1)C1c2ccccc2C(=O)N1Cc1cccs1 (stereo not drawn),n,n,n,27,32,n
C/C=C/C=C/C(=O)[C@@H]1[C@@H]([C@]2(C)OC(=O)C(C)=C2O)[C@H]2/C(=C(O)/C=C/C=C/C)C(=O)[C@]1(C)C(=O)C2(C)O (stereo partly drawn),n,n,n,x,x,x
Fc1ccccc1NC(=S)NCc1ccc2c(c1)OCO2,n,n,n,31,n,n
COc1ccccc1C(=O)Nc1c(C(=O)N(CCN(C)C)Cc2ccco2)oc2ccccc12,n,n,n,29,48,62

# Screens as filed in PubChem.
